ANO1 block = mouse TMEM16A channel inhibition, primary screen; Q8BHY3; HEK293 TMEM16A/YFP iodide influx fluorescence, ionomycin; normalized B-score (activity score, 25-100; higher = stronger inhibition) at 10 µM; 310,000 compounds, 1.2% hits;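 active = ratio plate-corrected score three or more library SD toward inhibition, starting fluorescence score within five deviations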;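 also: score derived from kinetic fluorescence span divided by baseline fluorescence per well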
CHT allo act = allosteric activators of human choline transporter CHT; Q9GZV3; CHT-expressing cells, membrane potential dye, choline EC20; stronger effect = higher value; LV-AA mutant CHT in HEK293 cells; B-score at 10 µM; 310,000 compounds, 0.49% hits;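 active = initial fluorescence not abnormally high and integrated response B-score, plate-corrected, over 3 SD above library mean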
Target sequence (Q9GZV3 whole entry, looked up): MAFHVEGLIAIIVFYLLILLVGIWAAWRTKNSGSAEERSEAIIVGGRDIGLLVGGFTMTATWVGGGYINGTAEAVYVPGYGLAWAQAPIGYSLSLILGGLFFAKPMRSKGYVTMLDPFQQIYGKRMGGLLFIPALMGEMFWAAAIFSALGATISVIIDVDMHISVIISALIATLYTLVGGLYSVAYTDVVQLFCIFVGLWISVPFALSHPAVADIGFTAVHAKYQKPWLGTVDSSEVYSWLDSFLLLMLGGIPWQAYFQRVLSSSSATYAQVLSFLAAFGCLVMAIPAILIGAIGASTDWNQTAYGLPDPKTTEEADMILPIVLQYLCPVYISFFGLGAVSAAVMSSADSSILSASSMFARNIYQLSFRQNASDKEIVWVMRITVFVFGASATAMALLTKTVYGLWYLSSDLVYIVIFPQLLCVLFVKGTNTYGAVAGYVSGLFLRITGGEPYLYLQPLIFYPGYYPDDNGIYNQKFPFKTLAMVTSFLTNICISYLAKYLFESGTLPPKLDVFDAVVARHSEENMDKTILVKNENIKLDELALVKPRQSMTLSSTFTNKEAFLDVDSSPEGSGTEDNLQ
Kir21 block = blocks the mouse Kir2.1 inward-rectifier potassium channel; P35561; HEK293-Kir2.1, FluxOR thallium flux fluorescence; stronger effect = lower value; B-score at 10 µM; 310,000 compounds, 0.85% hits; AID 1672;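 active = fluorescence ratio B-score at or below minus 3 SD of library scores, with starting-brightness B-score within 2 SD, cut at about -4.2 in these data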;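 also: channel flux triggered by added potassium and thallium sulfate stimulus; B-score of peak minus minimum fluorescence over baseline after thallium stimulus; more negative B-score means stronger Kir2.1 block with less thallium influx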
TMEM16A act = activators or potentiators of mouse TMEM16A chloride channel. Q8BHY3. HEK293 TMEM16A/YFP-H148Q/I152L, iodide quench fluorescence; stronger effect = lower value. B-score at 10 µM. 340,000 compounds, 0.3% hits. AID 623877;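 active = fluorescence-ratio B-score plate-corrected deviation score at least 3 library SD below zero, with starting fluorescence score within 5 deviations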;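 also: channel opened by trigger with iodide after compound preincubation; score built on the fluorescence ratio of max minus min over baseline; more negative score means more quench and so TMEM16A activation or potentiation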
CHT inh = inhibits the human high affinity choline transporter; Q9GZV3; CHT-expressing cells, membrane potential dye, choline response; stronger effect = lower value; B-score at 10 µM; 310,000 compounds, 0.86% hits;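 active = B-score over 3 SD under the library average, and starting fluorescence ratio not unusually high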;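 also: choline stimulus applied at its EC90 after an EC20 pre-addition; B-score computed on integrated fluorescence ratio after choline addition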
Rce1 inhib = yeast Ras-converting enzyme inhibition; yeast membranes, quenched prenylated peptide cleavage fluorescence; AID 2563; 290,000 compounds, 0.27% hits; calls only;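 active = fall in fluorescence gain of 50% or more versus controls, with final raw signal at or below 3038400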;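 also: plate controls were neutral control wells for no effect and wells lacking membranes for full effect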
CHT inh conf = confirmation of human choline transporter CHT inhibitors; CHT activity remaining % of control (stronger effect = lower value), % at 10 µM; shares compounds with CHT inh; CHT-expressing cells, choline membrane potential dye; LV-to-AA substituted CHT, HEK293 cells; 2,400 compounds, 70% hits; AID 493221;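 active = choline transporter activity left, mean of duplicates at 10 µM, below buffer-only control mean minus 3 SD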;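 also: depolarization triggered by choline at its EC90 following an EC20 pre-addition; 0% = hemicholinium-3 full block and 100% = buffer-only control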
HEK293 CHT ctr = activity in parental HEK293 cells lacking CHT; AID 493222; shares compounds with CHT inh; 2,400 compounds, 4% hits; membrane potential dye, choline response; active = decrease or increase beyond buffer ±3SD; membrane potential ratio readout (active if shifted either direction beyond buffer ±3SD; no single direction) at 10 µM;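 also: parental cells lack the transporter so any hit is non-specific; ratio is peak minus trough fluorescence over baseline after EC90 choline challenge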
Active calls of the source: *; i = inactive; ? = inconclusive; nt = no result given. Most compounds without a hit are left out; they make up all but 3.2% or so of the library.

SMILES	ANO1 block	CHT allo act	Kir21 block	TMEM16A act	CHT inh	Rce1 inhib	CHT inh conf	HEK293 CHT ctr
COc1ccccc1C(=O)NC(=S)NNC(=O)c1sc2ccccc2c1Cl	100*	i	0.39	-7.8*	-7*	i	58%*	i
CC(CN1CCN(C)CC1)OC(=O)c1ccccc1Cl (configuration not stated)	i	i	0.03	i	-8.3*	i	12%*	i
CCOC(=O)c1cc(C(=O)NC(C)c2ccccc2)c(C)[nH]c1=O (configuration not stated)	i	i	-1.1	i	-7.4*	i	14%*	i
O=C(CC1Nc2cccc3cccc(c23)NC1=O)Nc1ccc(F)cc1 (configuration not stated)	i	i	-1.1	i	-5.1*	i	i	i
CN(C)/C=C/C(=O)c1ccc(F)cc1F	i	i	-0.76	i	i	i	nt	nt
C/C(=N/NC(=O)CSc1nc2ccccc2s1)c1ccncc1	i	i	0.25	i	i	i	nt	nt
O=C1c2cccnc2C(=O)N1Cc1ccc(S(=O)(=O)N2CCOc3ccc(Cl)cc32)cc1	i	i	-0.01	i	-5.1*	i	i	i
CCCCCn1c(=O)[nH]c2cc(C(=O)NCCN3CCC(C)CC3)ccc2c1=O	i	i	-0.76	i	-6.1*	i	i	i
CC1=CN2C(=NC(=O)CC2(C)C(=O)N(CC(=O)NC2CCCC2)Cc2ccccc2)C=C1 (configuration not stated)	i	i	1.9	i	i	?	nt	nt
Cc1ccccc1NC(=S)NNC(=O)c1ccncc1	i	i	-1.5	i	-6.1*	i	61%*	i
Clc1ccc(CO/N=C2\CCCc3nonc32)c(Cl)c1	i	i	1	i	i	i	nt	nt
O=C(Nc1ccc(F)cc1)N1CCN(CCc2ccccc2)CC1	i	i	0.33	i	-5.4*	i	69%*	i
O=C1C2C3C=CC(C2C(=O)N1CCO)C1C(=O)N(CCO)C(=O)C31 (configuration not stated)	i	i	-0.61	i	i	i	nt	nt
CC1C(=O)N(Cc2cccc(F)c2)c2ccccc2N1C(=O)c1ccccc1 (configuration not stated)	i	i	-1.6	i	i	i	nt	nt
O=[N+]([O-])c1ccc(SCCc2ccccn2)cc1	i	i	0.08	i	-6.5*	i	53%*	i
CCn1cc(CN2CCC(n3nccc3NC(=O)c3ccccc3C)CC2)cn1	i	i	0.63	i	i	i	nt	nt
c1ccc(Cn2ccnc2SCc2nnc(-c3ccccc3)o2)cc1	i	i	-0.78	i	-6.1*	i	63%*	i
CCCCCCCCCCOC(=O)Cn1c(COc2ccc(Cl)cc2)[n+](C)c2ccccc21	i	i	-8.9	i	i	i	nt	nt
COc1ccc(C(=O)N(C)C2CCCc3ccccc32)cc1OC1CCN(C(C)C)CC1 (configuration not stated)	i	i	0.19	i	-10*	i	15%*	i
CCOC(=O)C1=C(C)NC(C)=C(C(=O)OC)C1c1ccco1 (configuration not stated)	i	i	0.01	i	i	i	nt	nt
CSc1nnc(-c2cc[n+](C)cc2)n1CCO	i	i	0.82	i	i	i	nt	nt
O=c1oc2ccccc2c(Cl)c1CN1CCCCC1	i	i	-0.12	i	-6.9*	i	31%*	i
Cc1ccc(C(=O)CSc2n[nH]c(-c3ccco3)n2)cc1C	i	i	-0.43	i	-5.1*	i	50%*	i
CC(=O)/C=C/c1ccc2ccccc2n1	i	i	-4.8*	i	-5.3*	i	i	i
Cc1ccc(S(=O)(=O)NCc2ccccc2)cc1C(=O)N1CCCC(C(F)(F)F)C1 (configuration not stated)	i	i	-1.4	i	i	i	nt	nt
SMILES	ANO1 block	CHT allo act	Kir21 block	TMEM16A act	CHT inh	Rce1 inhib	CHT inh conf	HEK293 CHT ctr
COc1ccc(OC)c(Nc2ccc(C(=O)O)cc2[N+](=O)[O-])c1	i	i	-1	i	-6.7*	i	i	i
CCOC(=O)c1cnc2c(OC)cccc2c1N1CCN(c2ccccc2OC)CC1	i	i	0.56	i	i	i	nt	nt
CCOC(=O)c1c(CSc2ccccc2)n(C)c2cc(Br)c(OC)c(O)c12	i	i	-0.64	i	i	i	nt	nt
Cn1c(CN2CCCC2)c(C#N)c2ccccc21	i	i	-1.7	i	-5*	i	71%*	i
CCOC(=O)C1(CCCc2ccccc2)CCN(C(=O)CCCn2cncn2)CC1	i	i	-1.1	i	-5*	i	i	i
Cc1oc(-c2ccccc2)cc1C(=O)Nc1cccc(/C=C\C(=O)O)c1	i	i	0.6	i	-8.9*	i	61%*	i
Cc1ccc(CNC(=O)CNC(=O)[C@@H]2Cc3ccccc3CN2C(=O)OC(C)(C)C)cc1	i	i	0.02	i	i	i	nt	nt
CCCCC(CC)C(=O)NCc1ccccc1OC (configuration not stated)	i	i	-0.15	i	-5.6*	i	i	i
O=C(c1cccc(Oc2ccc([N+](=O)[O-])cc2Cl)c1)N1CCCCC1	i	i	-2.9	i	-7.4*	i	48%*	i
Cc1cc(C)cc(NC(=O)CCc2c(C)nn(-c3ccc(N4CCCCC4)nn3)c2C)c1	i	i	-0.68	i	i	i	i	i
CCN(Cc1ccccc1)C(=O)c1[nH]c2ccc(OC)cc2c1C	nt	nt	-0.82	i	nt	i	nt	nt
CCc1ccc(N/C(=N/c2nc(C)cc(C)n2)NC(C)=O)cc1	i	i	1.5	i	-5.8*	i	58%*	i
COc1ccccc1CNc1ncc(-c2ccc(F)cc2)n1C	i	i	1.8	i	i	i	nt	nt
CNC(=S)N1N=C(c2ccc(OC)cc2)CC1c1ccc(Cl)cc1Cl (configuration not stated)	i	i	-0.86	i	i	i	nt	nt
COCC1CCN(C(=O)c2cc(COc3ccc4c(c3)CCCC4)on2)C1 (configuration not stated)	i	i	0.39	i	i	i	nt	nt
CCC(C)(c1nnnn1-c1c(C)cccc1C)N(N=O)c1cccc(C(F)(F)F)c1 (configuration not stated)	i	i	0.79	i	i	i	nt	nt

Screening results deposited in PubChem BioAssay by several laboratories.
